We go through 18 compounds from PubChem BioAssay (Tox21).

SMILES strings stand for the structures. “And” between values parts separate entries of the source, which are not always exact repeats. Identical values can stand only once. The source made the active and inactive calls. Unless noted, calls come from the whole dose curve; as a rule, active = well fitted curve in the direction sought with a large enough effect in the repeat runs; inconclusive = weak or mixed curves; inactive = no such curve, though single readings can be large; an effect the other way counts as inactive or inconclusive.

Test [1] can be described thus: qHTS assay for identifying genotoxic compounds that show differential cytotoxicity against isogenic chicken DT40 cell lines with known DNA damage response pathways - wild type cell line (AID 743012). Note: nearly all actives have a fitted effect of over 60% in size. Note: potency is the fitted concentration of half-maximal effect. The gist of the method: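 Wild type DT40, 300 cells/well, ~0.5 h settle at 37 C/5% CO2; compounds in DMSO added by pintool; 40 h at 37 C/5% CO2; CellTiter-Glo, 30 min RT; luminescence.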
(In general: In qHTS, concentration-response curves come from the screen itself.)

Test [2] in a line: qHTS assay for identifying genotoxic compounds that show differential cytotoxicity against isogenic chicken DT40 cell lines with known DNA damage response pathways - Rev3 mutant cell line (AID 743014). Note: nearly all actives have a fitted effect of over 55% in size. Note: potency is the fitted concentration of half-maximal effect.
The nature of test [3]: qHTS assay for identifying genotoxic compounds that show differential cytotoxicity against isogenic chicken DT40 cell lines with known DNA damage response pathways - Rad54/Ku70 mutant cell line (AID 743015). Note: nearly all actives have a fitted effect of over 60% in size. Note: potency is the fitted concentration of half-maximal effect.
A short description of test [4]: qHTS assay to identify small molecule antagonists of the androgen receptor (AR) signaling pathway - cell viability counter screen (AID 743033; note: nearly all actives have a fitted effect of over 45% in size; note: potency is the fitted concentration of half-maximal effect).
A short description of test [5]: qHTS assay to identify small molecule antagonists of the androgen receptor (AR) signaling pathway using the MDA cell line - cell viability counter screen (AID 743041; note: nearly all actives have a fitted effect of over 45% in size; note: potency is the fitted concentration of half-maximal effect). The gist of the method:
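Viability counter screen run alongside the AR antagonist reporter: cells seeded 5 h before compound, R1881 added, 16 h incubation at 37C without CO2, fluorescent CellTiter-Fluor signal quantified.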

Test [6] in a line: qHTS assay to identify small molecule antagonists of the thyroid receptor (TR) signaling pathway - cell viability counter screen (AID 743064). Note: nearly all actives have a fitted effect of over 50% in size. Note: potency is the fitted concentration of half-maximal effect. In a few lines:
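GH3.TRE-Luc rat pituitary cells dosed after 4 hr plating, co-stimulated with T3 at 1 nM final, incubated 23.5 h at 37 C. Viability measured in the same wells by CellTiter-Fluor fluorescence after 30 min further at 37 C.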

Test [7] is described as follows: qHTS assay to identify small molecule antagonists of the thyroid receptor (TR) signaling pathway (AID 743065). Note: nearly all actives have a fitted effect of over 55% in size. Note: potency is the fitted concentration of half-maximal effect. In a few lines:
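GH3.TRE-Luc rat pituitary cells carrying two TR response elements driving luciferase were plated for 4 h, given compound plus 1 nM T3 (final), and incubated 23.5 h at 37 C. ONE-Glo luminescence measured reporter inhibition; CellTiter-Fluor fluorescence tracked cytotoxicity.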

In test [8] the test system is thyroid hormone receptor (rat, GH3 cells). In words: qHTS assay to identify small molecule agonists of the thyroid receptor (TR) signaling pathway (AID 743066; calls by dose curve).
Test [9] deals with Estrogen receptor (Homo sapiens) (UniProt P03372). Put plainly: qHTS assay to identify small molecule antagonists of the estrogen receptor alpha (ER-alpha) signaling pathway (AID 743069; active = well fitted curve in the direction sought with a large enough effect in the signal ratio in the repeat runs, not every such curve was filed as active; inconclusive = weak or mixed curves, or effect the other way; inactive = no such curve, though single readings can be large or run the other way; the % refers to the signal ratio). In a few lines:
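Estradiol-stimulated ER-alpha-UAS-bla HEK293 cells, 18 hr compound exposure at 37C. LiveBLAzer B/G substrate, 2 hr RT, fluorescence read.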

Test [10] in a line: qHTS assay to identify small molecule antagonists of the estrogen receptor alpha (ER-alpha) signaling pathway - cell viability counter screen (AID 743074; calls by dose curve;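 note: HEK293 cells carrying ER-alpha-UAS-bla reporter stimulated with 17beta-estradiol; nearly all actives have a fitted effect of over 45% in size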).
Test [11] addresses Estrogen receptor (Homo sapiens) (UniProt P03372). In words: qHTS assay to identify small molecule agonists of the estrogen receptor alpha (ER-alpha) signaling pathway (AID 743075; calls by dose curve;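 note: HEK293 GripTite cells with ER-alpha and UAS-driven beta-lactamase reporter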; note: potency is the fitted concentration of half-maximal effect).
Test [12] shares this target. Put plainly: qHTS assay to identify small molecule agonists of the estrogen receptor alpha (ER-alpha) signaling pathway using the BG1 cell line (AID 743079). Note: nearly all actives have a fitted effect of over 20% in size. Note: potency is the fitted concentration of half-maximal effect.
Test [13] in a line: qHTS assay to identify small molecule antagonists of the estrogen receptor alpha (ER-alpha) signaling pathway using the BG1 cell line (AID 743080; calls by dose curve;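 note: BG1 cells stimulated with 17beta-estradiol alongside compound; series mostly up to about 70 µM; nearly all actives have a fitted effect of over 25% in size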). The gist of the method: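 BG1Luc4E2, endogenous ER-alpha, 4xERE-luc; 5 d charcoal-stripped FBS, phenol red free; 24 h plating; cpd + 17beta-estradiol 21.5 h, 37 C/5% CO2; CellTiter-Fluor viability 30 min, then ONE-Glo luciferase 30 min RT.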

Test [14] can be described thus: qHTS assay to identify small molecule antagonists of the estrogen receptor alpha (ER-alpha) signaling pathway using the BG1 cell line - cell viability counter screen (AID 743081).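 Note: compound given together with 17beta-estradiol as the ER stimulus; nearly all actives have a fitted effect of over 45% in size.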 Note: potency is the fitted concentration of half-maximal effect.
In a further test the target is Aromatase (Homo sapiens) (UniProt P11511). Put plainly: qHTS assay to identify aromatase inhibitors (AID 743083). Note: nearly all actives have a fitted effect of over 55% in size. Note: potency is the fitted concentration of half-maximal effect.
Sequence of Aromatase (Homo sapiens) (P11511 whole entry, looked up): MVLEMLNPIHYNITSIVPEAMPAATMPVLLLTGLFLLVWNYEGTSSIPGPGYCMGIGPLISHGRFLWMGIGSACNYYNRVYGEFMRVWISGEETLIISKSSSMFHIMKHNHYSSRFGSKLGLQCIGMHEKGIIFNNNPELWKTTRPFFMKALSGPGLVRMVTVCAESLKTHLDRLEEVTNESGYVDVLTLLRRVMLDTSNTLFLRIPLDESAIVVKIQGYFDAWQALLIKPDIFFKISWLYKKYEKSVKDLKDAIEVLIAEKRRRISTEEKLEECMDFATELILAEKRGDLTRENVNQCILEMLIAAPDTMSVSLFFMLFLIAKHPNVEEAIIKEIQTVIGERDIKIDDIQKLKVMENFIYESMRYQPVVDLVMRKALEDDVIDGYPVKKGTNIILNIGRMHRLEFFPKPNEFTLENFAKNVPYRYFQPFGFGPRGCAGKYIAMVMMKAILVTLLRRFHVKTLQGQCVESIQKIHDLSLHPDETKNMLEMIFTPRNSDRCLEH
Test [15] can be described thus: qHTS assay to identify small molecule antagonists of the glucocorticoid receptor (GR) signaling pathway - cell viability counter screen (AID 720693). Note: nearly all actives have a fitted effect of over 55% in size.
The target in test [16] is Androgen receptor (Homo sapiens) (UniProt P10275). In words: qHTS assay to identify small molecule antagonists of the androgen receptor (AR) signaling pathway (AID 743035; active = well fitted inhibition curve with a large enough effect in the signal ratio in the repeat runs, not every such curve was filed as active; inconclusive = weak or mixed curves, or effect the other way; inactive = no such curve, though single readings can be large or run the other way; the % refers to the signal ratio; note: potency is the fitted concentration of half-maximal effect). In a few lines:
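Fluorescence from a beta-lactamase FRET substrate (LiveBLAzer B/G, 2 h, room temperature) measured inhibition of R1881-stimulated signaling in GeneBLAzer AR-UAS-bla HEK293 cells exposed to compound for 16 h at 37C.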

For test [17] the target is unchanged. In words: qHTS assay to identify small molecule agonists of the androgen receptor (AR) signaling pathway using the MDA cell line (AID 743040; note: nearly all actives have a fitted effect of over 20% in size). The gist of the method:
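Luminescence from ONE-Glo, read after 30 min at room temperature, reflects MMTV-driven luciferase in MDA-kb2 cells (AR- and GR-responsive). Treatment lasted 16 h at 37C, 0% CO2.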

The target is the same in test [18]. Put plainly: qHTS assay to identify small molecule antagonists of the androgen receptor (AR) signaling pathway using the MDA cell line (AID 743042; note: nearly all actives have a fitted effect of over 55% in size). In a few lines:
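MDA-kb2 cells (human breast carcinoma, stably carrying an MMTV-luciferase reporter responsive to AR and GR) were plated at 3,000 cells/well and preincubated 5 hr at 37C, then given compound plus R1881 agonist for 16 h. ONE-Glo luminescence was read.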

Test [19] has the same target. Put plainly: qHTS assay to identify small molecule agonists of the androgen receptor (AR) signaling pathway (AID 743036; active = well fitted activation curve with a large enough effect in the signal ratio in the repeat runs, with a control signal flat, not every such curve was filed as active; inconclusive = weak or mixed curves, or effect the other way; inactive = no such curve, though single readings can be large or run the other way; the % refers to the signal ratio). The gist of the method: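 AR-UAS-bla HEK293 cells, plated 4 h before dosing, were treated with compound for 16 h at 37C. beta-Lactamase reporter read after 2 h with LiveBLAzer B/G FRET substrate at room temperature.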

Sequence of Estrogen receptor (Homo sapiens) (P03372 whole entry, looked up): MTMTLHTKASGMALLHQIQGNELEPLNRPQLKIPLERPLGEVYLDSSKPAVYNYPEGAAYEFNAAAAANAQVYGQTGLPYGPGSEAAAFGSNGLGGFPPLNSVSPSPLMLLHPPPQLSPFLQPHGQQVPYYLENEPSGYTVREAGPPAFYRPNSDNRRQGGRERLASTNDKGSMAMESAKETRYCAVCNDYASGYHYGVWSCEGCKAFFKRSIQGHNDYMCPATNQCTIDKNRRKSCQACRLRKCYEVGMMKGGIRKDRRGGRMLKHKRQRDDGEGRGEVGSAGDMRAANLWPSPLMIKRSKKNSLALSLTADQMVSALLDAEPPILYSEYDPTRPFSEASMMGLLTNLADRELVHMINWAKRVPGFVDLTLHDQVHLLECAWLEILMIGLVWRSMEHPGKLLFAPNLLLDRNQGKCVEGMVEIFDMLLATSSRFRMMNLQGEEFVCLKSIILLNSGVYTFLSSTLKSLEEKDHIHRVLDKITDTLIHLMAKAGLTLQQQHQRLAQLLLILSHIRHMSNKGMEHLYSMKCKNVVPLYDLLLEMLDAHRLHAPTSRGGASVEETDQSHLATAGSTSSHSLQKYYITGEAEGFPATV
Sequence of Androgen receptor (Homo sapiens) (P10275 whole entry, looked up): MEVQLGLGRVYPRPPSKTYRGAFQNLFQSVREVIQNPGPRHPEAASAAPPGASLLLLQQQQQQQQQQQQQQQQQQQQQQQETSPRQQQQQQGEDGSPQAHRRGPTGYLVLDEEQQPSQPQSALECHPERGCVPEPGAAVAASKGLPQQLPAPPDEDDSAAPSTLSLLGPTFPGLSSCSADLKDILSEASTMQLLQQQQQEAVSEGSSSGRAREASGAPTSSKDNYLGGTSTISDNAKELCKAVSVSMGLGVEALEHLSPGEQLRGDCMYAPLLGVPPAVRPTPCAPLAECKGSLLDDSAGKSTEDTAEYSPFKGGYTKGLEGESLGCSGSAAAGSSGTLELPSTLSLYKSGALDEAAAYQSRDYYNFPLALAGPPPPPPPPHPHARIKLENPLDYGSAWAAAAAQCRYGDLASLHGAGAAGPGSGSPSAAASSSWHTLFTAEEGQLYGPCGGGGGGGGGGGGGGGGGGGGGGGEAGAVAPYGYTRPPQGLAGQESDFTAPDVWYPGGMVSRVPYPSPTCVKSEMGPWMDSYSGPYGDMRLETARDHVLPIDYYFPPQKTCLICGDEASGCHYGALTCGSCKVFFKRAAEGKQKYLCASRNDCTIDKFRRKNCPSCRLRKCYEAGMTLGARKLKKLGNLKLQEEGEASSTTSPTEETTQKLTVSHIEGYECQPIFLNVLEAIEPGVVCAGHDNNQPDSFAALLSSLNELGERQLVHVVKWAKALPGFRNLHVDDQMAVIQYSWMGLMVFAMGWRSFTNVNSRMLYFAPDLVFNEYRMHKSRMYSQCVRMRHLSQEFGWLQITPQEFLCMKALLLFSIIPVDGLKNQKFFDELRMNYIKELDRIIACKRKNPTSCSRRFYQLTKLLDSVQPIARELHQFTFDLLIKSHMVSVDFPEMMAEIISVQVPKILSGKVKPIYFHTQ

For the compound `O=C(O)c1cc(=O)c2ccccc2o1`, the Potency entry in test [1], in [2], in test [3], in test [4], in [5] and in test [6] was “inactive” each time. Besides, the Potency entry in [7], in test [9], in test [10], in test [11], in test [12] and in test [13] was “inactive” in each case. In addition, the Potency entry (in test [14]; with Aromatase (Homo sapiens)) was “inactive” throughout. The outcome in test [8] was inactive.

As for `O=[N+]([O-])c1ccc(O)cc1C(F)(F)F`, the Potency in test [1] was 27.3 µM (active); in test [2] it was 27.3 µM (active); in test [3] it was 21.7 µM (active); in [4], 27.5 µM (active); in test [5] it was 61.1 µM (active); in test [6] it was 54.5 µM (active). The Potency in test [7] was 21.7 µM (active).

As to `Sc1nc2ccccc2s1`, the Potency entry in test [15], in [5], in test [6], in test [7], in [10] and in test [14] was “inactive” in each case. For the same compound, the compound was classed as inactive in test [8].

Turning to `C=CC(=O)OCCOC(=O)C=C`, the Potency in test [1] is 7.7 µM (active); in [2], 7.7 µM (active); in test [3], 10.9 µM (active); in test [6], 61.1 µM (active); in [7] it was 38.6 µM (active); in test [11], 17.4 µM [inconclusive] (active). Besides, the Potency in test [12] is 1.72 µM (active). Besides, the Potency entry in test [4], in [16], in test [5], in test [18], in [10] and in test [14] was “inactive” throughout. The compound was called inactive in [17] and in [8].

For the compound `CCCCC(CC)COC(=O)CCCCC(=O)OCc1ccccc1` (stereo not drawn), the Potency result in [1], in test [2], in [3], in test [4], in [5] and in test [6] was “inactive” throughout. Also, the Potency result in test [7], in test [9], in test [10], in [11], in test [12] and in test [13] was “inactive” in each case. In addition, the Potency result (in test [14]; in the test with Aromatase (Homo sapiens)) was “inactive” in each case. Moreover, the compound was classed as inactive in test [8].

In the case of `CCN(CC)c1ccc2c(-c3ccc(S(=O)(=O)O)cc3S(=O)(=O)[O-])c3ccc(=[N+](CC)CC)cc-3oc2c1`, the Potency entry in test [15], in [16], in test [19], in test [9], in test [10] and in [11] was “inactive” each time. The result in test [17] and in test [8] was inactive. Besides, the Potency is 11.2 µM (active) in [5]; 8.91 µM (active) in test [6]; 35.5 µM (active) in test [7]; 7.94 µM (active) in test [14]; 35.5 µM (active) with Aromatase (Homo sapiens).

Take `CCCC[P+](C)(CCCC)CCCC`: the Potency result in test [15], in test [5], in test [6], in test [7], in [9] and in test [10] was “inactive” in each case. The Potency result (in test [13]; in test [14]; with Aromatase (Homo sapiens)) was “inactive” each time. The call in test [8] was inactive.

Turning to `C=CC(=O)Nc1cc2c(Nc3ccc(F)c(Cl)c3)ncnc2cc1OCCCN1CCOCC1`, the Potency was 5.31 µM (active) in test [1]; 8.41 µM (active) in test [2]; 5.96 µM (active) in [3]; 5.31 µM (active) in test [6]; 23.9 µM [inconclusive] (active) in [11]; 29.8 µM (active) in test [12]. Further, the Potency entry (in test [4]; in the test with Aromatase (Homo sapiens)) was “inactive” in each case. In test [17], the compound was classed as inactive.

For `CCCCCC(C)OC(=O)COc1ccc(Cl)c2cccnc12` (stereo not drawn), the Potency result in [15], in test [2], in test [5], in test [11], in test [12] and in test [13] was “inactive” throughout. For the same compound, the Potency entry in [14] was “inactive”. In test [8], the outcome was inactive.

Consider `Oc1ccccc1O`, for which the Potency in test [1] was 24.6 µM (active) and 30.6 µM (active); in test [2], 19.6 µM (active) and 54.5 µM (active); in test [3], 12.3 µM (active) and 27.3 µM (active); in test [6] it was 17.4 µM (active) and 15.4 µM (active); in test [7], 43.8 µM (active) and 43.3 µM (active); with Aromatase (Homo sapiens), 27.6 µM (active). Also, the Potency entry in test [4], in test [5] and in test [14] was “inactive” throughout. The call in test [8] was inactive.

As for `COC1=C(OC)C(=O)C(CCCCCCCCCCO)=C(C)C1=O`, the Potency was 8.41 µM (active) in test [1]; 13.3 µM (active) in test [2]; 10.6 µM (active) in test [3]; 16.9 µM (active) in test [16]; 29.8 µM (active) in the test with Aromatase (Homo sapiens). For the same compound, the Potency result in [4], in test [5], in test [18], in test [10], in test [11] and in test [14] was “inactive” throughout. Moreover, the call in [17] was inactive.

As for `Cc1ccc(O)c(N)c1`, the Potency in test [1] was 54.5 µM (active); in test [2] it was 54.5 µM (active); in test [3], 61.2 µM (active); in [6], 30.7 µM (active); in test [7], 43.3 µM (active). The Potency result in test [4], in [10], in [11] and in test [14] was “inactive” in each case. For the same compound, the result in [8] was inactive.

As for `CC1=Nc2ccccc2C1(C)C`, the Potency result in test [1], in [2], in test [4], in test [5], in test [6] and in test [9] was “inactive” throughout. Moreover, the Potency entry (in test [10]; in [11]; in test [12]; in test [13]; in [14]; with Aromatase (Homo sapiens)) was “inactive” each time. For the same compound, the compound was classed as inactive in test [8].

`CC(C)=CCC1=C(O)c2ccccc2C(=O)C1=O`: the Potency in test [2] is 48.3 µM (active); in [3] it was 60.8 µM (active); in test [7], 0.171 µM (active); in test [14] it was 54.2 µM (active). The result in test [17] and in [8] was inactive. Also, the Potency entry (in test [18]; in the test with Aromatase (Homo sapiens)) was “inactive” each time.

For the compound `ClCCl`, the Potency result in test [2], in test [3], in test [4], in test [16], in test [19] and in [5] was “inactive” in each case. Besides, the Potency entry in test [18], in [6], in [7], in test [9], in test [10] and in test [11] was “inactive” throughout. Further, the Potency result (in [12]; in [13]; in test [14]; with Aromatase (Homo sapiens)) was “inactive” throughout. Moreover, the call in test [17] and in test [8] was inactive.

Take `Oc1cc(Cl)cc(Cl)c1Cl`: the Potency entry in test [6], in test [11] and in test [13] was “inactive” throughout. Also, the compound was classed as inactive in test [8].

As for `COC(=O)Nc1nc2ccc(C(=O)c3ccccc3)cc2[nH]1`, the Potency in [1] is 0.285 µM (active); in test [2], 0.32 µM (active); in test [3], 0.403 µM (active); in [6], 0.285 µM (active). Moreover, the outcome in test [17] was inactive. Further, the Potency result in [5], in test [18], in [9], in test [12], in test [13] and in test [14] was “inactive” each time. Further, in the test with Aromatase (Homo sapiens), the Potency entry is “inactive”.

In the case of `NC(=O)c1cccc([N+](=O)[O-])c1`, the Potency entry in [1], in test [2], in test [3], in test [16], in [5] and in test [18] was “inactive” throughout. The Potency result in test [6], in [7], in [9], in test [10], in [11] and in test [12] was “inactive” in each case. The Potency entry (in test [13]; in [14]; with Aromatase (Homo sapiens)) was “inactive” each time. For the same compound, the compound was called inactive in test [17] and in [8].
